High-throughput results from PubChem BioAssay.
VCAM1 TNFa inh: inhibitors of TNFa-induced VCAM1 expression, primary screen, imaging, HUVEC, TNFa stimulus, immunofluorescence; HUVEC TNFa-induced VCAM-1 immunofluorescence, high-content imaging; inhibition, % at 2 µM; actives 0.48% (n = 95,000); AID 802, 2007;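 active = inhibition above the batch mean plus 3 SD, with images confirmed as a hit by eye, cut at about 37% in these data; inconclusive = inhibition above that limit but hit not confirmed in images; inactive = inhibition not above that limit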;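 note: 0% = TNF-stimulated DMSO wells and 100% = unstimulated control wells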
TNFa cytotox: cytotoxicity in TNFa-stimulated HUVEC, primary screen, cytotoxicity control for VCAM1 expression modulator project, imaging, Hoechst nuclei count. HUVEC TNFalpha-stimulated, Hoechst cell count. cell count reduction, % at 2 µM. actives 0.17% (n = 93,000). AID 848, 2007;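 active = cell count reduction exceeding the screen mean by over 5 SD, scaled to untreated wells per plate, cut at about 78% in these data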;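 note: cells counted after 24 h of TNF alpha exposure following the 1 h pretreatment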
IL1B NFkB inh: inhibitors of IL-1B driven NFkB p65 nuclear import, primary screen, imaging, HUVEC, IL-1B stimulus, high-content imaging; HUVEC IL-1B NFkB p65 nuclear translocation imaging; inhibition, % at 2 µM; actives 0.43% (n = 94,000);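 active = inhibition above about 30% together with a positive call from visual inspection of the well image, limit read from the data; inconclusive = inhibition above a set limit but visual check negative; inactive = inhibition not above a set limit, visual check negative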;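 note: nuclear over cytoplasmic p65 intensity ratio measured by imaging; 0% = IL-1B stimulated DMSO wells and 100% = unstimulated DMSO wells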
F-actin modifier: modifiers of F-actin cytoskeleton organization, primary screen, imaging, HUVEC, phalloidin staining, high-content imaging; actives 0.18% (n = 91,000); inhibition, % at 2 µM; AID 836, 2007; HUVEC TNFa F-actin phalloidin imaging;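 active = inhibition above the batch mean plus 3 SD and confirmed as a hit by visual image inspection, cut at about 30% in these data, passing the limit was not always enough; inconclusive = above the inhibition threshold but rejected on visual inspection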
HUVEC tox IL1B: cytotoxicity in IL-1B stimulated HUVEC, primary screen, cytotoxicity control for IL-1B NFkB translocation project, imaging, Hoechst nuclear count, IL-1B stimulus; HUVEC cell count loss; cell count reduction, % at 2 µM; actives 0.41% (n = 94,000); AID 845, 2007;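 active = cell count reduction more than 3 SD above the screen-wide mean, cut at about 70% in these data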;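 note: normalized per plate to untreated control cells as the no-loss baseline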
NFkB transloc pot: enhancers of NFkB p65 translocation in HUVEC – imaging, IL-1B stimulus, high-content imaging, primary screen | HUVEC IL-1B NFkB p65 nuclear translocation imaging | activation, % at 2 µM | actives 0.3% (n = 94,000);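 active = activation above 40%, about the mean plus 3 SD, also judged a hit on visual image review; inconclusive = activation above 40% but not a hit on visual review; inactive = activation not above 40% and no visual hit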;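 note: percent activation is computed from the nuclear over cytoplasmic p65 intensity ratio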
Numbers without * were called inactive; u = inconclusive; x = no result shown. Hits are enriched below; roughly 1.6% of the tested compounds scored in any of these assays.

SMILES | VCAM1 TNFa inh | TNFa cytotox | IL1B NFkB inh | F-actin modifier | HUVEC tox IL1B | NFkB transloc pot
COc1ccccc1CN1CC(C(=O)N2CCN(c3ccc(F)cc3)CC2)CC1=O (stereo not drawn) | 40.4 | 10.1 | -41.1 | -8.7 | -9.6 | 41.1*
Cc1[nH]c2ccccc2c1Cc1n[nH]c(=S)o1 | 12.3 | -29.8 | -46.2 | 3.7 | 13.1 | 46.2*
CCCCn1c(SCC(=O)N2CCOCC2)nnc1-c1ccoc1C | -5.3 | -6.5 | 29.6 | -6.0 | 85.8* | -29.6
O=C(C1CCC(=O)N1Cc1ccccc1Cl)N1CCN(c2ccc(F)cc2)CC1 (stereo not drawn) | -1.1 | -0.4 | -4.7 | 0.5 | 77.8* | 4.7
COc1cccc(Nc2nc(=O)[nH]nc2C)c1 | -29.9 | -13.9 | 17.6 | 11.4 | 83.0* | -17.6
COC(=O)c1c(NC(=O)c2ccco2)sc(C(=O)N(C)C)c1C | -12.2 | -23.1 | -0.5 | -8.1 | 37.1 | 0.5
COc1cccc(Nc2ncc(C(=O)O)c3ccccc23)c1 | 9.8 | -5.0 | -3.8 | 9.5 | 15.3 | 3.8
CC(C)OP(=O)(OC(C)C)C(NC(=O)c1ccc(Br)cc1)c1ccccc1 (stereo not drawn) | 4.4 | -25.8 | -1.2 | -1.8 | -13.9 | 1.2
COC(=O)c1cc(COC(=O)c2ccc(OC)c(S(=O)(=O)N3CCCC3)c2)oc1C | 64.1 | 95.8* | -22.2 | -53.5 | -7.2 | 22.2
CCOC(=O)C1=C(c2ccccc2)O/C(=C(\C(=O)OC)C(F)(F)F)S1 | 27.6 | -7.6 | 0.2 | -16.6 | 9.5 | -0.2
Cc1ncsc1CCSc1n[nH]c(=O)n1-c1ccccc1 | -9.1 | -8.3 | -1.1 | -5.3 | -160.0 | 1.1
Cc1cc(S(=O)(=O)NCCN2CCOCC2)c(C)s1 | -7.1 | -34.9 | 0.8 | 65.4* | 8.9 | -0.8
COc1cc2c(cc1NC(=O)c1cccc([N+](=O)[O-])c1)oc1ccccc12 | 14.2 | -5.5 | 9.2 | -23.1 | 78.3* | -9.2
COc1ccc(N2CCN(S(=O)(=O)c3ccc(C(=O)NCc4ccco4)cc3)CC2)cc1 | 9.4 | -29.7 | 5.5 | 4.0 | -31.6 | -5.5
CCCCCNCc1cccc(Br)c1 | -0.6 | -5.7 | x | -4.2 | x | x
CCOC(=O)c1c(C)nc2sc3c(c2c1-c1ccc(OC)cc1)NC(c1ccc(OC)cc1)NC3=O (stereo not drawn) | 7.2 | -17.4 | -3.0 | -3.0 | -8.6 | 3.0
Cc1cc(N2CC(C(=O)O)CC2=O)ccc1Br (stereo not drawn) | 62.4 | 92.0* | 4.4 | -8.4 | -13.4 | -4.4
CCn1c(SCC(=O)Nc2cc(C)on2)nc2sc3c(c2c1=O)CCCC3 | -0.3 | -7.2 | 96.4* | -11.8 | 82.7* | -96.4
COc1ccc(C2C(C#N)=C(C)NC3=C2C(=O)c2ccccc23)cc1 (stereo not drawn) | 29.9 | -8.3 | x | -24.1 | x | x
CCOC(=O)c1c(NC(C)=O)sc2c1CCC(C=NCCCN(CC)CC)=C2Sc1ccccc1 | 12.0 | 5.6 | -0.1 | -11.6 | 1.5 | 0.1
CSc1cccc(NC(=O)Nc2ccc(Cl)cc2)c1 | -3.4 | -0.9 | 76.2* | -10.6 | -10.6 | -76.2
O=C(NN1C(=O)c2ccc3c4c(ccc(c24)C1=O)CC3)c1ccc(Br)cc1 | -15.3 | 8.2 | 4.6 | 13.2 | -0.4 | -4.6
Cn1c(=O)c2c(SCC(=O)N3CCCc4ccccc43)nc(CC(C)(C)C)nc2n(C)c1=O | 5.9 | 6.3 | -42.4 | -14.6 | 2.5 | 42.4*
CCOC(=O)c1cnn(-c2ccccc2)c1-n1cccc1 | 5.2 | -14.6 | -5.0 | 4.4 | 38.8 | -24.1
Cc1nc(C)c(C(=O)N/N=C/c2cn(C)c3ccccc23)s1 | 0.7 | -15.7 | -9.4 | -25.0 | -6.8 | 9.4
SMILES | VCAM1 TNFa inh | TNFa cytotox | IL1B NFkB inh | F-actin modifier | HUVEC tox IL1B | NFkB transloc pot
CCc1c(C)nc(/N=C(/NC(=O)c2ccccc2)Nc2ccccc2OC)[nH]c1=O | 0.7 | -18.5 | 54.8* | 2.5 | -0.8 | -54.8
COc1ccc2[nH]c(=O)c(C(c3nnnn3C3CCCC3)N3CCN(Cc4ccc5c(c4)OCO5)CC3)cc2c1 (stereo not drawn) | -1.2 | -9.0 | -9.1 | x | 14.3 | 9.1
CCOC(=O)C1=C(c2ccccc2)O/C(=C(/C#N)C(F)(F)F)S1 | 56.0* | 26.0 | 56.0* | -4.1 | -36.8 | -56.0
Cc1noc2ncc(C(=O)c3cc(F)ccc3O)cc12 | 13.8 | 6.2 | -29.7 | -7.3 | 93.3* | 29.7
Cc1cccc(N(CC(O)CON=C2c3ccccc3-c3ccccc32)S(C)(=O)=O)c1 (stereo not drawn) | -12.5 | -15.6 | 2.0 | 24.5 | -7.2 | -2.0
COc1ccc(NC(=O)/C(Cl)=C(/Cl)S(=O)Cc2ccccc2)cn1 (stereo not drawn) | 87.8* | 99.2* | 64.9* | 8.3 | 14.0 | -84.4
COc1ccc(-c2cc(-c3ccccc3)c(C#N)c(S(C)(=O)=O)n2)cc1 | 5.8 | 13.1 | -9.2 | 13.1 | 12.9 | 9.2
CCN(CC)c1ccc2cc(C=O)c(=O)oc2c1 | 7.7 | -1.1 | -71.9 | -2.1 | -7.0 | 71.9*
CSc1sc(C(=O)O)c(C)c1C(C)=O | -47.1 | 15.5 | -4.1 | -10.4 | -6.3 | 4.1
OC(c1ccc2c(c1)OCO2)c1nccc2ccccc12 (stereo not drawn) | 4.2 | -3.3 | -6.1 | 16.7 | 11.5 | 6.1
Cc1ccc(O)c(NC(=O)CCC2CCCCC2)c1 | 79.3* | 26.1 | 3.7 | -16.3 | 22.8 | -3.7
CCn1c(SCC(=O)N2CCN(c3cccc(Cl)c3)CC2)nc2ccccc2c1=O | 96.1* | -0.8 | 0.3 | -6.3 | -7.5 | -0.3
CC(=O)Nc1ccc(S(=O)(=O)/N=C2\SCCN2S(=O)(=O)c2ccc(NC(C)=O)cc2)cc1 | x | x | 3.3 | x | 6.0 | -3.3
Cn1c(=O)oc2cc(S(=O)(=O)Nc3ccc4c(c3)OCCO4)ccc21 | 1.7 | -38.5 | 97.7* | 7.2 | 91.9* | -97.7
Cc1[nH]c2ccccc2c1Cc1n[nH]c(=S)n1C | -23.3 | 3.6 | -2.8 | 10.4 | 50.9 | 2.8
O=C(CSc1nnc(-c2cccs2)n1-c1ccccc1)N1CCCC1 | 59.3 | 87.9* | -19.1 | -44.5 | 4.1 | 19.1
O=C(Oc1ccccc1)c1cccc(COC(=O)c2cnccn2)c1 | 8.7 | -3.1 | -29.7 | -9.8 | 86.9* | 29.7
Cc1ccccc1CN1C(=O)C2(OCCCO2)c2ccccc21 | 4.7 | -29.6 | -7.4 | 64.5* | -0.5 | 7.4
Cc1nnsc1NC(=O)OCc1ccc(C(F)(F)F)cc1 | 8.0 | -12.1 | -0.5 | 13.1 | 14.1 | 0.5
CC1Cc2ccccc2N1C(=O)CSc1nnnn1C1CCCC1 (stereo not drawn) | -2.9 | -3.3 | 1.6 | 4.4 | 10.9 | -1.6
